This is part of a sample that, as a whole, favours compounds with a hit. Of some 83,000 tested, about 20% had one in any assay.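 Growth was measured after 48 h exposure to one concentration of compound in 96-well plates. Values under 10 count as active.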 Values without a mark were called inactive. Activity calls are given as the source filed them.
What was measured:
Assay in all cases: NCI-60 one-dose screen, 48 h (100 = growth as untreated, 0 = no growth, -100 = all killed)
Conditions in all cases: 10 µM unless noted
T-47D breast = test system: T-47D breast
MDA-MB-435 melanoma = test system: MDA-MB-435 melanoma
SW-620 colon = test system: SW-620 colon
MCF7 breast = test system: MCF7 breast
HCT-116 colon = test system: HCT-116 colon
HCC-2998 colon = test system: HCC-2998 colon
KM12 colon = test system: KM12 colon
BT-549 breast = test system: BT-549 breast

SMILES | growth (T-47D breast) | growth (MDA-MB-435 melanoma) | growth (SW-620 colon) | growth (MCF7 breast) | growth (HCT-116 colon) | growth (HCC-2998 colon) | growth (KM12 colon) | growth (BT-549 breast)
CCC(c1cccc(Br)c1)C(C(=O)O)c1ccc(OC)cc1 (stereo not drawn) | 108% | 29.9% | 93.2% | 93% | 112% | 93.5% | 83.3% | –
COc1cc(-c2cc(/C=C3\CCCCC3=O)[nH]n2)cc(OC)c1OC | 90.1% | 102% | – | 92.5% | 89% | 106% | 94.4% | 99.7%
CCN(CC)CCCNc1nc(C)cc(Nc2ccc3nc(C)cc(N)c3c2)n1 | 92.2% | 103% | – | – | 93% | 97.6% | 101% | 84.9%
Nc1c(C(=O)Nc2cccc(C(F)(F)F)c2)sc2nc3c(cc12)C(O)CCC3 (stereo not drawn) | 17% | -16.7% (active) | – | 10.2% | 35.2% | 78.8% | 18.1% | 52.9%
C/C(=C\c1csc(C)n1)[C@@H]1C[C@@H]2O[C@]2(C)CCC[C@H](C)[C@H](O)[C@@H](C)C(=O)C(C)(C)[C@@H](O)CC(=O)N1 | -21.8% (active) | -79.7% (active) | – | -82.1% (active) | -79.1% (active) | – | -99.2% (active) | -45.3% (active)
N#Cc1ccc(NC(=O)c2ccc3cccnc3c2O)cc1 | 27.3% | 26.2% | – | 15.8% | 20.3% | 44.6% | 25.7% | 27.7%
COc1cc(/C=C2\CCCC3=C2N=C2SC(C)=NN2C3c2cc(OC)c(OC)c(OC)c2)cc(OC)c1OC (stereo not drawn) | 37.6% | -63.9% (active) | 10.3% | 12.5% | -71.6% (active) | 55.4% | -37.8% (active) | –
COc1cc(OC)c(C(=O)/C=C/c2ccc(C#N)cc2)c(OC)c1 | 18.5% | 5.64% (active) | – | 13.8% | 10.2% | 36.8% | 7.74% (active) | -7.5% (active)
COc1cc(NCCN=C(N)NC(N)=NC(C)C)c2ncccc2c1 | -5.22% (active) | 103% | – | -55.7% (active) | 28.1% | 82.9% | 29.9% | 52.4%
O=S(=O)(NCCCNc1cc(-c2cn(-c3ccccc3)nc2-c2cccc(O)c2)ccn1)c1cccc(F)c1 | 15.6% | 49.3% | 29.5% | 31.2% | 32.1% | 10.3% | 28.2% | –
COc1ccc(C2=NN(c3ccc(S(N)(=O)=O)cc3)C(c3cn(-c4ccccc4)nc3-c3ccc(Cl)cc3)C2)cc1 (stereo not drawn) | 67.1% | 79.3% | 101% | 66.7% | 74.5% | 98.2% | 88.6% | –
Clc1ccc2c(c1)NC1(CCSc3ccccc31)n1nccc1-2 (stereo not drawn) | 101% | 110% | 102% | 102% | 89.4% | 97.3% | 102% | –
CC(=O)Nc1ccc(S(=O)(=O)N2C(=O)CCC2C(=O)Nc2ccccc2)cc1 (stereo not drawn) | 17.6% | 27.7% | 30.2% | 19.2% | 26.5% | 30.5% | 12.4% | –
CC1Cc2c(N(C)C)ncnc2N(C)c2ccc(O)cc21 (stereo not drawn) | 89.7% | 8.93% (active) | – | 73.9% | 79.6% | 88.8% | 59.9% | 88.8%
COc1cc(NS(C)(=O)=O)ccc1Nc1c2ccc([N+](=O)[O-])cc2nc2c(C)cccc12 | 1.78% (active) | 27.2% | – | 15.6% | 22.9% | -1.86% (active) | -29.1% (active) | 27%
COc1ccc(Cn2cc(COc3cc(/C=C/C(=O)c4cc(OC)c(OC)c(OC)c4)ccc3OC)nn2)cc1 | 65.4% | 12.5% | – | – | 17.9% | 110% | 15.8% | 30.8%
COc1ccc(-c2cn[nH]c2-c2cc(OC)c3c(c2)OCCO3)cc1 | 49.5% | – | 25.5% | 19.6% | 10.5% | 25.3% | 3.46% (active) | 53.3%

SMILES | growth (T-47D breast) | growth (MDA-MB-435 melanoma) | growth (SW-620 colon) | growth (MCF7 breast) | growth (HCT-116 colon) | growth (HCC-2998 colon) | growth (KM12 colon) | growth (BT-549 breast)
C=C1C(=O)O[C@H]2[C@H]1CC/C(Cn1cc(-c3ccsc3)nn1)=C\CC[C@@]1(C)O[C@@H]21 | -62% (active) | -16% (active) | – | -72.6% (active) | -96.4% (active) | -46.7% (active) | 34.3% | -56.3% (active)
CCCCCCCCCCCCCCCCC(Br)C(=O)O (stereo not drawn) | 86.7% | 98.4% | – | 92.9% | 105% | 102% | 111% | 122%
CCN(CC)P(=O)(N(CC)CC)N(CCCSC/C=C(\C)CC/C=C(\C)CCC=C(C)C)CCCN1CCN(C)CC1 | 88.9% | 100% | – | 97.6% | 97.1% | 104% | 108% | 102%
CC(Br)C(O)c1cc2c(cc1Br)OCO2 (stereo not drawn) | 100% | 110% | 104% | 93% | 101% | 111% | 108% | –
CC(=O)Nc1nc(C(=O)N2N=C(C)/C(=C/c3cccs3)C2=O)cs1 | 100% | 103% | 110% | 90.8% | 100% | 108% | 110% | –
Cc1cc(NC(=O)COC(=O)c2sc3cc(F)ccc3c2Cl)no1 | 102% | 108% | 108% | 106% | 103% | 112% | 108% | –
Cc1cc(C(=O)O)c(N)c(C)n1 | 112% | 107% | 106% | 93.6% | 102% | 111% | 110% | –
Cc1cc2c(c(=O)o1)C(c1ccc(OC(=O)N3CCOCC3)cc1)C(C#N)=C(N)O2 (stereo not drawn) | 102% | 105% | – | 98% | 104% | 99.4% | 105% | 104%
COC(=O)c1ccc(C)cc1 | 91.4% | 101% | 101% | 91.7% | 101% | 109% | 108% | –
CCN(CC)CCC(=O)c1cccc2ccccc12 | 85.1% | 108% | 104% | 63.9% | 109% | 97.1% | 103% | –
O=S(=O)(NCCCNc1cc(-c2cn(-c3ccccc3)nc2-c2cccc(O)c2)ccn1)c1ccc(Cl)cc1 | 8.59% (active) | 16.4% | 15.6% | 11% | 15% | -44.9% (active) | 12.5% | –
CCC(=O)Oc1ccc2c(c1)CC[C@@H]1[C@@H]2CC[C@]2(C)C[C@H](OC(=O)CC)C[C@@H]12 | 83.7% | 0.38% (active) | – | 68.5% | 50.5% | 85% | 53.5% | 60.1%
CCCn1c(=S)sc2c(Cl)nc(C)nc21 | 104% | 104% | 102% | 46.7% | 104% | 111% | 104% | –
c1ccc2nc(-c3ccc4ccccc4n3)ccc2c1 | – | 91.9% | 100% | 61.8% | 88.7% | 101% | 90.4% | 93.7%
COc1ccc(OC)c(-c2ccc(-c3ccccc3N)c3[nH]c4ccccc4c23)c1 | 62.8% | 105% | 80.7% | 69.8% | 61.6% | 102% | 72.9% | –
CCCS(=O)(=O)c1nc(NC2CC2)cc(-c2ccc3c(ccn3C3CC(C)(C)NC(C)(C)C3)c2)n1 | -74.3% (active) | 11.5% | -61.6% (active) | -80.5% (active) | -78.2% (active) | 1.29% (active) | 6.05% (active) | –

Reference: PubChem BioAssay (NCI)
